# Source: the supplement of paper PMC10037445
# In all, about 2,900 compounds were measured (“NF-kB SEAP reporter activity, fold change vs agonist alone”: median about 0.99, highest 2% from about 2.6 on). This is one part of a sample in which the highest values are shown more often than they occur.
# What was measured:
# [1] = test system: RAW-Dual; assay: NF-kB SEAP reporter activity, fold change vs agonist alone; cytotoxicity flag (confluency mask): cytotoxic (confluency <70% of control); higher = enhanced NF-kB activity
# Procedure, shortened: (§1)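 Supernatant from RAW-Dual macrophages was read after 20 hours for IRF by QuantiLuc luminescence and for NF-κB by QuantiBlue absorbance at 620 nm. The cells (50,000 cells/well in DMEM, 384-well plates, 37 °C, 5% CO2) had received 50 nL of library stock by pin tool and, 1 h later, a PRR agonist. Reporter activity is expressed relative to agonist-alone wells as fold change, and wells were flagged cytotoxic if IncuCyte confluency was under 70% of agonist controls in both mask sets.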
# [2] = test system: RAW-Dual; assay: NF-kB SEAP reporter activity, fold change vs agonist alone; higher = enhanced NF-kB activity
# Procedure, shortened: as §1
# [3] = test system: RAW-Dual; assay: NF-kB SEAP reporter activity, fold change vs agonist alone; cytotoxicity flag (confluency mask): not cytotoxic; higher = enhanced NF-kB activity
# Procedure, shortened: as §1
# [4] = agonist: ODN 1826 (TLR9) 0.5 ug/mL
# [5] = agonist: Pam2CSK4 (TLR2/6) 0.1 ug/mL
# [6] = agonist: Pam3CSK4 (TLR2/1) 0.1 ug/mL
# [7] = library stock concentration (final ~1000-fold dilution): 10 mM, cytotoxicity flag (confluency mask): cytotoxic (confluency <70% of control), agonist: Imiquimod (TLR7) […]
# [8] = library stock concentration (final ~1000-fold dilution): 10 mM, cytotoxicity flag (confluency mask): cytotoxic (confluency <70% of control), agonist: MPLA (TLR4) […]
# [9] = library stock concentration (final ~1000-fold dilution): 10 mM, cytotoxicity flag (confluency mask): not cytotoxic, agonist: MPLA (TLR4) […]
# [10] = library stock concentration (final ~1000-fold dilution): 10 mM, cytotoxicity flag (confluency mask): not cytotoxic, agonist: Imiquimod (TLR7) […]
structure (smiles),measurement,setting,value
COc1ccc(N2C(=O)/C(=C/c3ccc([N+](=O)[O-])s3)SC2=S)cc1 (library stock concentration (final ~1000-fold dilution): 10 mM),NF-kB SEAP reporter activity,[1]; agonist: LPS (TLR4) 0.1 ug/mL,0.439
same,NF-kB SEAP reporter activity,[1]; [4],2.23
same,NF-kB SEAP reporter activity,[1]; [5],0.267
same,NF-kB SEAP reporter activity,[1]; [6],0.382
COc1ccc(N2C(=O)/C(=C/c3ccc([N+](=O)[O-])s3)SC2=S)cc1,NF-kB SEAP reporter activity,[2]; [7],1.65
same,NF-kB SEAP reporter activity,[2]; [8],1.63
CC(NC(=O)/C(C#N)=C/c1cccc(Br)n1)c1ccccc1 (stereo unspecified),NF-kB SEAP reporter activity,[2]; [7],0.268
same,NF-kB SEAP reporter activity,[2]; [8],0.204
CC(NC(=O)/C(C#N)=C/c1cccc(Br)n1)c1ccccc1 (stereo unspecified) (library stock concentration (final ~1000-fold dilution): 10 mM),NF-kB SEAP reporter activity,[1]; agonist: LPS (TLR4) 0.1 ug/mL,0.233
same,NF-kB SEAP reporter activity,[1]; [4],0.186
same,NF-kB SEAP reporter activity,[1]; [5],0.0992
same,NF-kB SEAP reporter activity,[1]; [6],0.136
CCC1OC(=O)C(C)(F)C(=O)C(C)C(OC2OC(C)CC(N(C)C)C2O)C(C)(OC)CC(C)C(=O)C(C)C2N(CCCCn3cc(-c4cccc(N)c4)nn3)C(=O)OC12C (stereo unspecified),NF-kB SEAP reporter activity,[2]; [9],1.53
CCC1OC(=O)C(C)(F)C(=O)C(C)C(OC2OC(C)CC(N(C)C)C2O)C(C)(OC)CC(C)C(=O)C(C)C2N(CCCCn3cc(-c4cccc(N)c4)nn3)C(=O)OC12C (stereo unspecified) (library stock concentration (final ~1000-fold dilution): 10 mM),NF-kB SEAP reporter activity,[3]; agonist: LPS (TLR4) 0.1 ug/mL,1.47
same,NF-kB SEAP reporter activity,[3]; [4],0.196
same,NF-kB SEAP reporter activity,[3]; [5],0.966
same,NF-kB SEAP reporter activity,[3]; [6],0.98
Nc1nc(-c2ccco2)c2cnn(Cc3ccccc3F)c2n1 (library stock concentration (final ~1000-fold dilution): 10 mM),NF-kB SEAP reporter activity,[3]; agonist: LPS (TLR4) 0.1 ug/mL,1.11
same,NF-kB SEAP reporter activity,[3]; [4],1.1
same,NF-kB SEAP reporter activity,[3]; [5],1.03
same,NF-kB SEAP reporter activity,[3]; [6],1.08
Nc1nc(-c2ccco2)c2cnn(Cc3ccccc3F)c2n1,NF-kB SEAP reporter activity,[2]; [10],1.05
same,NF-kB SEAP reporter activity,[2]; [9],1.22
NS(=O)(=O)c1ccc(NC(=S)N2CCN(C/C=C/c3ccccc3)CC2)cc1 (library stock concentration (final ~1000-fold dilution): 10 mM),NF-kB SEAP reporter activity,[3]; agonist: LPS (TLR4) 0.1 ug/mL,1.42
same,NF-kB SEAP reporter activity,[3]; [4],1.17
same,NF-kB SEAP reporter activity,[3]; [5],0.787
same,NF-kB SEAP reporter activity,[3]; [6],0.825
NS(=O)(=O)c1ccc(NC(=S)N2CCN(C/C=C/c3ccccc3)CC2)cc1,NF-kB SEAP reporter activity,[2]; [10],1.02
same,NF-kB SEAP reporter activity,[2]; [9],1.1
Cl.OCCNCc1ccc(OCc2ccc(F)cc2)c(OCc2ccc(F)cc2)c1 (library stock concentration (final ~1000-fold dilution): 10 mM),NF-kB SEAP reporter activity,[1]; agonist: LPS (TLR4) 0.1 ug/mL,0.702
same,NF-kB SEAP reporter activity,[1]; [4],0.629
same,NF-kB SEAP reporter activity,[1]; [5],0.301
same,NF-kB SEAP reporter activity,[1]; [6],0.354
Cl.OCCNCc1ccc(OCc2ccc(F)cc2)c(OCc2ccc(F)cc2)c1,NF-kB SEAP reporter activity,[2]; [7],1.41
same,NF-kB SEAP reporter activity,[2]; [8],1.5
Cl.N=C(N)NCCCCC(N)C(=O)O (stereo unspecified) (library stock concentration (final ~1000-fold dilution): 10 mM water),NF-kB SEAP reporter activity,[3]; agonist: LPS (TLR4) 0.1 ug/mL,1.17
same,NF-kB SEAP reporter activity,[3]; [4],1.12
same,NF-kB SEAP reporter activity,[3]; [5],1.21
same,NF-kB SEAP reporter activity,[3]; [6],0.923
Cl.N=C(N)NCCCCC(N)C(=O)O (stereo unspecified),NF-kB SEAP reporter activity,"[2]; library stock concentration (final ~1000-fold dilution): 10 mM water, cytotoxicity flag (confluency mask): not cytotoxic, agonist: MPLA (TLR4) […]",1.08
CCCCNc1ncc2c(-c3ccc(CN4CCN(C)CC4)cc3)cn(C3CCC(O)CC3)c2n1.Cl (stereo unspecified),NF-kB SEAP reporter activity,[2]; [7],0.547
same,NF-kB SEAP reporter activity,[2]; [8],0.322
CCCCNc1ncc2c(-c3ccc(CN4CCN(C)CC4)cc3)cn(C3CCC(O)CC3)c2n1.Cl (stereo unspecified) (library stock concentration (final ~1000-fold dilution): 10 mM),NF-kB SEAP reporter activity,[1]; agonist: LPS (TLR4) 0.1 ug/mL,0.236
same,NF-kB SEAP reporter activity,[1]; [4],0.351
same,NF-kB SEAP reporter activity,[1]; [5],0.128
same,NF-kB SEAP reporter activity,[1]; [6],0.192
